# According to ChEMBL document CHEMBL4296182, “CO-ADD screening of NIH NCI Diversity Set V”:
# For part of these data: Results with a measured potency or affinity are listed apart.
# Tests used:
# Staphylococcus aureus = experiment: Antibacterial activity against Staphylococcus aureus MRSA ATCC 43300 (CO-ADD:GP_020); MIC in CAMBH media using NBS plates, by Resazurin F(560/590); format: functional; conditions: Concentration 20 uM, ASSAY_TEST Inhibition of Bacterial Growth, detection method Resazurin, Fluorescence (ex560/em590), MEDIA CAMHB, plate type 384well, CORNING #3640, time 18 hr
# Acinetobacter baumannii = experiment: Antibacterial activity against Acinetobacter baumannii ATCC 19606 (CO-ADD:GN_034); MIC in CAMBH media using NBS plates, by Resazurin F(560/590); format: functional; conditions: Concentration 20 uM, ASSAY_TEST Inhibition of Bacterial Growth, detection method Resazurin, Fluorescence (ex560/em590), MEDIA CAMHB, plate type 384well, CORNING #3640, time 18 hr
# Escherichia coli = experiment: Antibacterial activity against Escherichia coli ATCC 25922 (CO-ADD:GN_001); MIC in CAMBH media using NBS plates, by Resazurin F(560/590); format: functional; conditions: Concentration 20 uM, ASSAY_TEST Inhibition of Bacterial Growth, detection method Resazurin, Fluorescence (ex560/em590), MEDIA CAMHB, plate type 384well, CORNING #3640, time 18 hr
# Klebsiella pneumoniae = conditions: Concentration 20 uM; ASSAY_TEST Inhibition of Bacterial Growth; detection method Absorption (OD600); MEDIA CAMHB; plate type 384well; NBS; CORNING #3640; time 18 hr
# Candida albicans = conditions: 20 µM
# Cryptococcus neoformans = conditions: Concentration 20 uM; ASSAY_TEST Inhibition of Fungal Growth; detection method Resazurin; Absorption (OD600-OD570); plate type 384well; NBS; CORNING #3640
Compound,Inhibition (Staphylococcus aureus) [%],Inhibition (Acinetobacter baumannii) [%],Inhibition (Escherichia coli) [%],Inhibition (Klebsiella pneumoniae) [%],Inhibition (Candida albicans) [%],Inhibition (Cryptococcus neoformans) [%]
O=C(Nc1ccc(Nc2ccccc2)cc1)Nc1ccccc1Cl,-2.92,1.03,8.7,12.39,2.75,-5.44
Cc1c(Cl)ccc2c(C(=O)O)cc(-c3ccccc3)nc12,-8.14,11.6,2.11,26.83,2.48,13.39
CC1=NN(c2ccccc2)C(=O)C1C(=S)SC1CC(=O)NC1=O (stereo not drawn),3.9,14.97,-13.13,16.67,6.57,3.97
COc1ccc2c(c1)CCN1C2CCN2C(=O)CCC21 (stereo not drawn),-11.91,-4.71,-9.16,7.62,3.14,-4.03
Cn1c(=O)c2nc(COc3ccc(C(C)(C)C)cc3)[nH]c2n(C)c1=O,-1.06,-14.84,1.91,9.47,3.68,-17.46
O=C(O)c1nc2nc(Cl)c(Cl)nc2[nH]1,-9.71,8.37,0.88,10.97,3.92,-11.32
CCOC(=O)CC(=O)NC(C)(C)CCCCC(C)(C)NC(=O)CC(=O)OCC,-5.26,-12.04,17.83,13.05,-0.86,-4.13
Cc1ccc(/N=N/c2ccc(N)cc2C)c(S(N)(=O)=O)c1,-7.58,-6.13,2.58,0.06,2.21,-0.55
CC12CCC(/C(=N/c3ccc(/N=C4\C(=O)C5(C)CCC4C5(C)C)cc3)C1=O)C2(C)C,-7.11,-9.62,14.23,11.61,0.19,-4.9
CN(c1cccnc1)c1[nH]cnc2nncc1-2,-13.03,-4.86,-0.96,-0.91,0.07,-5.56
CCC(C)Nc1nc2c(c(=O)n(C)c(=O)n2C)n1C (stereo not drawn),12.63,12.04,-1.91,12.65,3.5,-7.05
CCCSc1ncnc2[nH]ncc12,4.5,-9.04,5.02,27.49,6.91,-5.45
CC(O)(c1ccccc1)C(c1ccccc1)C1CCCCN1 (stereo not drawn),9.45,13.67,-4.2,13.38,7.26,-3.74
CC(C)(C)C(=O)Nc1ccc(NC(=O)C(C)(C)C)cc1,-3.56,6.93,0.85,26.03,6.58,1.66
Nc1ccc(Br)cc1Br,10.2,5.55,2.13,7.43,6.15,-7
C=CCN=C(NC#N)SC,-6.06,-0.66,-1.07,5.62,-0.02,0.87
c1ccc2c(c1)-c1cccc3cncc-2c13,1.08,-2.19,3.18,7.94,12.2,-10.41
CC1(CN2CCCC2)CCC(NC(=O)C(c2ccccc2)c2ccccc2)C(C)(C)O1 (stereo not drawn),23.4,6.65,12.21,18.43,0.1,-5.78
O=C(Nc1ccc2ccccc2c1)c1ccc(Cl)cc1Cl,8.36,-2.05,3.67,-0.53,-0.67,-1.28

Compound,Inhibition (Staphylococcus aureus) [%],Inhibition (Acinetobacter baumannii) [%],Inhibition (Escherichia coli) [%],Inhibition (Klebsiella pneumoniae) [%],Inhibition (Candida albicans) [%],Inhibition (Cryptococcus neoformans) [%]
CO/N=C1/C=C(C)C(=O)C(C)=C1C,4.57,-1.27,14.83,1.18,-2,-4.8
O=C(Nc1ccc2ncccc2c1)Nc1ccc2ncccc2c1,9.01,-26.89,13.25,9.25,0.58,-19.53
COCC(=O)Oc1cc(-c2ccc(C)cc2C)c(OC(=O)COC)c(-c2ccc(C)cc2C)c1,8.14,-8.27,6.56,4.04,7.18,-1.11
O=C(/C=C/c1ccccc1Cl)c1ccc(O)cc1,3.85,0.76,-16.06,19.85,14.7,8.89
O=C1c2ccccc2C(=O)c2c(Nc3ccc(CCO)cc3)ccc(O)c21,19.9,1.68,9.39,4.66,-0.52,-4.75
COc1cc(/N=N/c2cccc(S(N)(=O)=O)c2)c2ccccc2c1N,-2.34,3.92,-3.15,14.2,0.44,-17.61
COc1ccc(OC)c(NC(=O)c2cc3oc4ccccc4c3cc2O)c1,13.76,8.19,5.92,9.42,-3.33,-0.7
O=C(Nc1ccc(O)c(C(=O)O)c1)Oc1ccccc1,5.63,12.9,-6.34,11.35,5.9,-2.46
O=C(NN1CCCCC1)NN1CCCCC1,9.98,7.95,2.92,-4.05,1.96,-2.31
Clc1nc(NCCc2ccccc2)c2c[nH]nc2n1,2.77,12.4,0.9,13.65,5.89,-10.39
c1ccc2[nH]c(-c3ccncc3)nc2c1,11.19,-5.55,7.11,18.73,-0.07,-8.67
N#Cc1nnn(-c2ccc(Cl)cc2)c1N,17.83,3.74,11.71,-5.78,0.88,-4.67
CC(=O)OCCN1c2ccccc2Sc2cnccc21,-12.23,-1.85,-8.04,5.46,1.65,-8.61
ClC(Cl)(Cl)C1=Nc2c(nnn2Cc2ccccc2)CN1,1.51,7.83,14.39,3.07,-3.28,-12.54
CN(C)C(=S)/N=c1\ssc(=S)n1Cc1ccco1,13.2,6.63,0.6,0.81,2.24,5.1
C=CCNC(S)=Nc1c(N)n(C)c(=O)n(C)c1=O,11.89,5.83,-15.58,18.14,8.36,18.71
Cc1nc([N+](=O)[O-])cn1-c1nc2ccccn2c1[N+](=O)[O-],12.97,-5.05,12.78,11.88,4.75,-6.88
C=C1CC2(OC1=O)c1ccccc1CCc1ccccc12,-2.53,-14.2,2.27,9.76,10.3,-9.88
COc1cc(C(=O)c2cocc2C(=O)c2ccc3c(c2)OCO3)cc(OC)c1OC,27.15,-6.33,12.62,6.01,3.29,14.1
